According to PMC8384837, “Expanding the binding specificity for RNA recognition by a PUF domain”:

Experiments:
Test in all cases: yeast three-hybrid, YBZ-1, SC-Leu-His + 0.5 mM 3-AT, 4 days
Conditions in all cases: tags: N-Gal4 AD-HA kept; label: inside an RPR1-promoter hybrid RNA with tandem MS2 sites; ssRNA
[1] = target: PUM1 PUF domain R5-GKS (Homo sapiens, UniProt Q14671 828-1176, C1007G;R1008K;Q1011S)
How it was run: (§1)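 Each repeat of the Pumilio-1 PUF domain was randomized at its three base-contacting residues, and these libraries were co-expressed from a centromeric plasmid with matching RNA elements in strain YBZ-1. After four days on SC-Leu (input) or SC-Leu-His + 0.5 mM 3-AT (selection), the repeat regions were PCR-amplified and Illumina-sequenced. The interaction score compares variant frequency between input and selection as a log change, computed in log2 with a pseudocount of 1 for absent variants.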

[2] = target: PUM1 PUF domain R5-RQA (Homo sapiens, UniProt Q14671 828-1176, C1007R;R1008Q;Q1011A)
How it was run: as §1

[3] = target: PUM1 PUF domain R5-PRR (Homo sapiens, UniProt Q14671 828-1176, C1007P;Q1011R)
How it was run: as §1

[4] = target: PUM1 PUF domain R5-GGE (Homo sapiens, UniProt Q14671 828-1176, C1007G;R1008G;Q1011E)
How it was run: as §1

[5] = target: PUM1 PUF domain R5-SED (Homo sapiens, UniProt Q14671 828-1176, C1007S;R1008E;Q1011D)
How it was run: as §1

[6] = target: PUM1 PUF domain R5-QSC (Homo sapiens, UniProt Q14671 828-1176, C1007Q;R1008S;Q1011C)
How it was run: as §1

[7] = target: PUM1 PUF domain R5-SGC (Homo sapiens, UniProt Q14671 828-1176, C1007S;R1008G;Q1011C)
How it was run: as §1

[8] = target: PUM1 PUF domain R3-AIE (Homo sapiens, UniProt Q14671 828-1176, C935A;R936I;Q939E)
How it was run: as §1

[9] = target: PUM1 PUF domain R7-EFS (Homo sapiens, UniProt Q14671 828-1176, S1079E;N1080F;E1083S)
How it was run: as §1

[10] = target: PUM1 PUF domain R4-RIF (Homo sapiens, UniProt Q14671 828-1176, N971R;H972I;Q975F)
How it was run: as §1

[11] = target: PUM1 PUF domain R4-DWA (Homo sapiens, UniProt Q14671 828-1176, N971D;H972W;Q975A)
How it was run: as §1

[12] = target: PUM1 PUF domain R8-KHA (Homo sapiens, UniProt Q14671 828-1176, N1122K;Y1123H;Q1126A)
How it was run: as §1

[13] = target: PUM1 PUF domain R8-HFA (Homo sapiens, UniProt Q14671 828-1176, N1122H;Y1123F;Q1126A)
How it was run: as §1

[14] = target: T1, PUM1 PUF domain R6-EWV (Homo sapiens, UniProt Q14671 828-1176, N1043E;Y1044W;Q1047V)
T1 sequence: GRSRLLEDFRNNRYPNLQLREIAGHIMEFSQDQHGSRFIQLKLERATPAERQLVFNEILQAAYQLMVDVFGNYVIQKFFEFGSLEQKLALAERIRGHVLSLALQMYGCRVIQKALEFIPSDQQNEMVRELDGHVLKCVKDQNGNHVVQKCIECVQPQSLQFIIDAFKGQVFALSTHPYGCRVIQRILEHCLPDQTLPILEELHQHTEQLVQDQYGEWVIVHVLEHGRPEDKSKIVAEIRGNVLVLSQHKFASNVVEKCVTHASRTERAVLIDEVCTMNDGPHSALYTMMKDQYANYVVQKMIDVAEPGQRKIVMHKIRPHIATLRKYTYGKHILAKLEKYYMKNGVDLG
How it was run: as §1

[15] = target: PUM1 PUF domain R7-DFE (Homo sapiens, UniProt Q14671 828-1176, S1079D;N1080F)
How it was run: as §1

[16] = target: PUM1 PUF domain R5-RSK (Homo sapiens, UniProt Q14671 828-1176, C1007R;R1008S;Q1011K)
How it was run: as §1

[17] = target: PUM1 PUF domain R7-TVW (Homo sapiens, UniProt Q14671 828-1176, S1079T;N1080V;E1083W)
How it was run: as §1

[18] = target: PUM1 PUF domain R8-IRK (Homo sapiens, UniProt Q14671 828-1176, N1122I;Y1123R;Q1126K)
How it was run: as §1

[19] = target: PUM1 PUF domain R3-RIY (Homo sapiens, UniProt Q14671 828-1176, C935R;R936I;Q939Y)
How it was run: as §1

[20] = target: PUM1 PUF domain R3-RRK (Homo sapiens, UniProt Q14671 828-1176, C935R;Q939K)
How it was run: as §1

GGCUAGAACUAGUGGAUCCCCCGGCGCCCGGCGGCUCGAGCCCGGGUAAGUGUUAAUAGUCUGCAUGCCGCCGGGCGCCAUGCCUGCAGGUCGACUCUAGAAAACAUG
binding signal [1]: 3.25 log2 enrichment (interaction score) | binding signal [2]: 5.37 log2 enrichment (interaction score) | binding signal [3]: 3.23 log2 enrichment (interaction score)

GGCUAGAACUAGUGGAUCCCCCGGCGCCCGGCGGCUCGAGCCCGGGUAAGUGUGAAUAGUCUGCAUGCCGCCGGGCGCCAUGCCUGCAGGUCGACUCUAGAAAACAUG
binding signal [2]: 0.37 log2 enrichment (interaction score) | binding signal [4]: 3.62 log2 enrichment (interaction score) | binding signal [5]: 5.49 log2 enrichment (interaction score) | binding signal [3]: 2.13 log2 enrichment (interaction score) | binding signal [6]: 3.71 log2 enrichment (interaction score) | binding signal [7]: 2.36 log2 enrichment (interaction score)

GGCUAGAACUAGUGGAUCCCCCGGCGCCCGGCGGCUCGAGCCCGGGUAAGUGUAAGUAGUCUGCAUGCCGCCGGGCGCCAUGCCUGCAGGUCGACUCUAGAAAACAUG
binding signal [8]: 2.83 log2 enrichment (interaction score)

GGCUAGAACUAGUGGAUCCCCCGGCGCCCGGCGGCUCGAGCCCGGGUAAGUCUAAAUAGUCUGCAUGCCGCCGGGCGCCAUGCCUGCAGGUCGACUCUAGAAAACAUG
binding signal [9]: 2.94 log2 enrichment (interaction score)

GGCUAGAACUAGUGGAUCCCCCGGCGCCCGGCGGCUCGAGCCCGGGUAAGUGUAAAUAGUCUGCAUGCCGCCGGGCGCCAUGCCUGCAGGUCGACUCUAGAAAACAUG
binding signal [10]: 5.22 log2 enrichment (interaction score) | binding signal [11]: 5.39 log2 enrichment (interaction score) | binding signal [12]: 3.55 log2 enrichment (interaction score) | binding signal [13]: 2.13 log2 enrichment (interaction score) | binding signal [3]: 2.16 log2 enrichment (interaction score) | binding signal [14]: 1.65 log2 enrichment (interaction score) | binding signal [15]: 2.67 log2 enrichment (interaction score)

GGCUAGAACUAGUGGAUCCCCCGGCGCCCGGCGGCUCGAGCCCGGGUAAGUGUCAAUAGUCUGCAUGCCGCCGGGCGCCAUGCCUGCAGGUCGACUCUAGAAAACAUG
binding signal [1]: 0.75 log2 enrichment (interaction score) | binding signal [2]: 4.83 log2 enrichment (interaction score) | binding signal [3]: 0.75 log2 enrichment (interaction score) | binding signal [16]: 3.23 log2 enrichment (interaction score)

GGCUAGAACUAGUGGAUCCCCCGGCGCCCGGCGGCUCGAGCCCGGGUAAGUUUAAAUAGUCUGCAUGCCGCCGGGCGCCAUGCCUGCAGGUCGACUCUAGAAAACAUG
binding signal [17]: 3 log2 enrichment (interaction score)

GGCUAGAACUAGUGGAUCCCCCGGCGCCCGGCGGCUCGAGCCCGGGUAAGCGUAAAUAGUCUGCAUGCCGCCGGGCGCCAUGCCUGCAGGUCGACUCUAGAAAACAUG
binding signal [13]: 3.45 log2 enrichment (interaction score) | binding signal [18]: 2.54 log2 enrichment (interaction score)

GGCUAGAACUAGUGGAUCCCCCGGCGCCCGGCGGCUCGAGCCCGGGUAAGUGUACAUAGUCUGCAUGCCGCCGGGCGCCAUGCCUGCAGGUCGACUCUAGAAAACAUG
binding signal [11]: 5.13 log2 enrichment (interaction score)

GGCUAGAACUAGUGGAUCCCCCGGCGCCCGGCGGCUCGAGCCCGGGUAAGUGAAAAUAGUCUGCAUGCCGCCGGGCGCCAUGCCUGCAGGUCGACUCUAGAAAACAUG
binding signal [14]: 3.43 log2 enrichment (interaction score)

GGCUAGAACUAGUGGAUCCCCCGGCGCCCGGCGGCUCGAGCCCGGGUAAGUGUAAUUAGUCUGCAUGCCGCCGGGCGCCAUGCCUGCAGGUCGACUCUAGAAAACAUG
binding signal [19]: 2.12 log2 enrichment (interaction score) | binding signal [20]: 4.07 log2 enrichment (interaction score)
